Assay results published in PubChem BioAssay.
Records with an inconclusive call do not appear. The source made the active and inactive calls.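 The calls were made as follows, unless noted: active = cell viability at or below a set limit in both duplicate runs, the limit being the all-compound median minus 4 SD (cut at about 23% in these data, passing the limit was not always enough); inconclusive = no clear call, values can overlap the other calls; inactive = the rest.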

Columns and labels:
[1] = Her2 expression decrease, cell viability multiplex – SKBR3 breast tumor cells, AlphaScreen, ATP viability, primary screen (AID 461;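 active = Her2 level under about 52% in both replicate screens, with viability over 70% of control, limit read from the data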;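 as to Her2 level: lower value means less Her2 protein in the cells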;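 as to viability: percent of carrier control wells set as 100% viability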); conditions: SKBR3 Her2 protein level, 18-24 h, measured here: SKBR3 viability, ATP luminescence, at 10 µM
[2] = target: Receptor tyrosine-protein kinase erbB-2 (Homo sapiens) (UniProt P04626); test: as above; conditions: 18-24 h, at 10 µM, stronger effect = lower value
Chain of Receptor tyrosine-protein kinase erbB-2 (Homo sapiens) (P04626 whole entry, looked up): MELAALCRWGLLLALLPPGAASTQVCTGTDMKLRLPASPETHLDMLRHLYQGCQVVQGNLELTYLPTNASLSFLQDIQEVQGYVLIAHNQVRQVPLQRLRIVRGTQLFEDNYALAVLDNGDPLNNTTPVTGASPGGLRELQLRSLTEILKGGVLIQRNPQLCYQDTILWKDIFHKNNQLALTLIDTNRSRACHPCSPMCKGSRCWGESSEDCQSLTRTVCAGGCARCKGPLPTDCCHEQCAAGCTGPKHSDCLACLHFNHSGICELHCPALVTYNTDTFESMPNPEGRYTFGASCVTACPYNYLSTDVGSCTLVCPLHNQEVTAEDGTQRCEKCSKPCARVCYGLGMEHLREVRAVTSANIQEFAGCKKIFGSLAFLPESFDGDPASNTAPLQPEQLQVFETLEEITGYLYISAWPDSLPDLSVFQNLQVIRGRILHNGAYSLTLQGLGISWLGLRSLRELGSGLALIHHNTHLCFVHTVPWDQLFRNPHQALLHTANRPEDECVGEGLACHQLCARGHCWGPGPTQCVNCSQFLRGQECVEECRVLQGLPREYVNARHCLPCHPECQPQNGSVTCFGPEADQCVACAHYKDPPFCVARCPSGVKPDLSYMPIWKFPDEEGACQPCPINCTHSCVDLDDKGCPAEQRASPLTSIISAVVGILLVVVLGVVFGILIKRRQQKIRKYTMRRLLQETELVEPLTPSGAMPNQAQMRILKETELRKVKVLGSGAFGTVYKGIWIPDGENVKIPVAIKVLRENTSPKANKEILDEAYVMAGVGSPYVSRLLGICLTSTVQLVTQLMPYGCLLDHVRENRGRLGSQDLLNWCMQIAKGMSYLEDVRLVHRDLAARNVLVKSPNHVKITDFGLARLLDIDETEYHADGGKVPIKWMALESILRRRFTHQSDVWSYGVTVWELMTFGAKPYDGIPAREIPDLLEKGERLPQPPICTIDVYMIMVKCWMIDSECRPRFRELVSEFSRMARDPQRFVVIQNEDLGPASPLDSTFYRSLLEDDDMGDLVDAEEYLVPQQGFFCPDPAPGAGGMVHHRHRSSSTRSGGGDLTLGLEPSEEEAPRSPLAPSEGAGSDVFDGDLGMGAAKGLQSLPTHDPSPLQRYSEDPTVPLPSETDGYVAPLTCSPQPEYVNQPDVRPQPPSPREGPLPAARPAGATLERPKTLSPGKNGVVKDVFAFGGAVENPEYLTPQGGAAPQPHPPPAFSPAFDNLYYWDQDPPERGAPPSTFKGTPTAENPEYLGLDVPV

[3] = reduced viability of SK-BR-3 breast cancer cells – cell-based, 24 h, human, pilot screen (AID 572;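 active = viability at or below 10% of carrier control in both of two separate runs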;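 also: compound exposure lasted between 18 and 24 h rather than exactly 24 h; 100% = carrier-treated control wells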); conditions: SK-BR-3 viability, CellTiter-Glo luminescence, at 10 µM, stronger effect = lower value
[4] = HUVEC growth inhibition – cell-based, human, primary screen (AID 575;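 active = viability at or below 30% in both replicate assays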;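 also: 100% = median of untreated cell wells with 0.1% DMSO on each plate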); conditions: HUVEC proliferation, CellTiter-Glo luminescence, 72 h; at 10 µM; stronger effect = lower value
[5] = H69AR cell proliferation blockers – human, duplicate replicates, primary screen (AID 580;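 active = viability at or under a set limit in both replicates, limit being median viability minus 3 SD, cut at about 48% in these data, passing the limit was not always enough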;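 also: 100% = mean luminescence of untreated wells and 0% = no signal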); conditions: H69AR lung tumor cells viability, ATP luminescence, 72 h; at 10 µM; stronger effect = lower value
[6] = MRP1 drug-resistance reversers in H69AR cells – cell-based, doxorubicin co-treatment, pilot screen (AID 601;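 active = viability loss from added drug above about 55%, and viability with drug at most 40%, in both replicates, limit read from the data, passing the limit was not always enough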); conditions: CellTiter-Glo, 72 h, at 10 µM; for differential viability (reversal): stronger effect = higher value
[7] = yeast transport mutant growth inhibition pilot in 384-well plates, post-Golgi transport modulator project (AID 636; in the data active = inhibition above about 31%); conditions: absorbance 615 nm, about 18 h, stronger effect = higher value
[8] = growth suppression of yeast trafficking mutant, preliminary HTS, modulators of trafficking downstream of Golgi apparatus project, 1536-format plate, OD 615 nm (AID 637; in the data active = inhibition above about 30%); conditions: yeast transport mutant growth, absorbance 615 nm, 18 h; stronger effect = higher value
[9] = S. cerevisiae growth inhibition in permissive medium (OD615), pilot counter-assay for S. cerevisiae lifespan shortening project, permissive growth control (AID 705;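 active = growth inhibition above 25% in both replicates, a cutoff set 3 SD above the mean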); conditions: OD615, 24 h, at 10 µM, stronger effect = higher value
[10] = S. cerevisiae growth inhibition in restrictive medium, OD615, pilot screen, restrictive growth control, yeast lifespan reduction project (AID 706;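 active = growth inhibition above a set limit, 3 SD over mean compound inhibition, in both replicates, cut at about 43% in these data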;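 also: modified DeaD lifespan yeast strain shifted to restrictive glucose medium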); conditions: OD615, 48 h, at 10 µM, stronger effect = higher value
[11] = doxorubicin toxicity protection in MRP-1 cells – H69AR cells, CellTiter-Glo, duplicate, MRP-1 activator project, pilot screen (AID 807;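 active = viability increase at or above a cutoff of the median across tested compounds plus 3 SD, cut at about 8.5% in these data, passing the limit was not always enough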;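 also: compound pretreatment 18-22 h then 72 h combined with doxorubicin; 0% = doxorubicin alone and 100% = vehicle without doxorubicin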); conditions: H69AR viability with doxorubicin, CellTiter-Glo luminescence; at 10 µM; stronger effect = higher value
[12] = viability of HCT116 without oncogenic beta-catenin – human colon tumor cells, pilot screen (AID 823); conditions: HCT116 beta-catenin knockout viability, CellTiter-Glo, 60 h; at 10 µM; stronger effect = lower value;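 also: 0% = wells killed by 20 µM Hyamine and 100% = untreated DMSO cell wells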
[13] = viability of PTEN-null HCT116 cells – cell-based, HCT116 clonal line, CellTiter-Glo, pilot screen (AID 824;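 active = viability at or below 27.92% in each of two runs, the all-compound median minus 4 SD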;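 also: 0% = 20 µM Hyamine control and 100% = vehicle cell control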); conditions: HCT116 PTEN-deleted viability, 60 h, at 10 µM, stronger effect = lower value
[14] = RAM pathway blockade in budding yeast – dse1pr::URA3 reporter, 5-FOA selection, pilot screen (AID 869;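 active = inhibition over a set limit, the all-compound mean plus 3 SD, in both replicate runs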;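 also: 0% = DMSO wells with no growth and 100% = 10 µM 1-NA-PP1 with full growth; RAM network block rescues cells from 5-FOA so hits raise OD615 growth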); conditions: S. cerevisiae dse1pr::URA3 5-FOA growth, OD615, 2 d; at 10 µM; stronger effect = higher value; strain carries analog-sensitive mutant Cbk1 kinase
[15] = RAM signaling pathway blockade in yeast – S. cerevisiae, Pdr1DBD-CYC8 efflux-inhibited sensitized strain, primary screen (AID 1298;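 active = RAM network inhibition above 8.4% in each of two replicates, 3 SD over the compound average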;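 also: 0% = DMSO untreated cells without growth and 100% = 10 µM 1-NA-PP1 full growth; higher means more yeast growth rescued from 5-FOA killing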); conditions: S. cerevisiae cbk1-as DSE1-URA3 strain, 5-FOA growth OD615, 2 d; at 50 µM; stronger effect = higher value
[16] = H69AR cells + 2 uM doxorubicin, measured here: viability with 2 uM doxorubicin, stronger effect = lower value
[17] = H69AR cells, compound alone cytotoxicity

Structure (SMILES)	viability [1] [%]	Her2 level [2]	viability [3]	viability [4]	viability [5]	differential viability (reversal) ([6]; H69AR cells + 2 uM doxorubicin)	viability [6, 16] [%]	viability [6, 17] [%]	inhibition [7]	inhibition [8]	growth inhibition [9]	growth inhibition [10]	viability increase [11]	viability [12]	viability [13]	inhibition [14]	RAM network inhibition [15]
N#Cc1cnc2sc3ccccc3n2c1=N	99	114% (inactive)	99% (inactive)	69% (inactive)	87.7% (inactive)	-2.73% (inactive)	90.5	87.7	-3.07% (inactive)	3.06% (inactive)	0.55% (inactive)	12.3% (inactive)	-1.27% (inactive)	94.4% (inactive)	95.9% (inactive)	-0.405% (inactive)	5.97% (inactive)
COc1cccc(C2CC(c3ccc(C)cc3)Nc3nc(N)nn32)c1 (stereo not drawn)	88	98.5% (inactive)	88% (inactive)	99.2% (inactive)	97.9% (inactive)	4.01% (inactive)	93.9	97.9	-0.4% (inactive)	-5.9% (inactive)	-2.17% (inactive)	2.23% (inactive)	0.54% (inactive)	98.6% (inactive)	95.5% (inactive)	0.515% (inactive)	-0.56% (inactive)
CCC(C)OC(=O)C1=C(C)NC2=C(C(=O)C(C(=O)OC)C(C)C2)C1c1ccc(N(C)C)cc1 (stereo not drawn)	94.5	108% (inactive)	94.5% (inactive)	110% (inactive)	95.8% (inactive)	4.35% (inactive)	91.5	95.8	-2.11% (inactive)	-5.09% (inactive)	-3.15% (inactive)	-7.23% (inactive)	-0.39% (inactive)	86% (inactive)	75.7% (inactive)	1.46% (inactive)	8.17% (inactive)
COc1cc2c(cc1OC)-c1nnc(-c3cccs3)n1C(C)(C)C2	64.5	95.5% (inactive)	64.5% (inactive)	114% (inactive)	102% (inactive)	2.48% (inactive)	99.1	102	0.13% (inactive)	-4.17% (inactive)	-11.8% (inactive)	-8.72% (inactive)	-2.78% (inactive)	90.4% (inactive)	80.6% (inactive)	0.115% (inactive)	0.94% (inactive)
COc1ccc(-n2c(Cc3cccn3C)nnc2SCC(=O)Nc2cccc(Cl)c2)cc1	103	89% (inactive)	103% (inactive)	63.3% (inactive)	85.3% (inactive)	-2.28% (inactive)	87.6	85.3	-2.8% (inactive)	-2.67% (inactive)	4.36% (inactive)	21.3% (inactive)	-1.93% (inactive)	76.5% (inactive)	62.4% (inactive)	0.615% (inactive)	11% (inactive)
Cc1nc2ccccn2c1/C(O)=C1\C(=O)C(=O)N(CCCN(C)C)C1c1ccc(F)cc1 (stereo not drawn)	89	91% (inactive)	89% (inactive)	94.4% (inactive)	90.8% (inactive)	-13.7% (inactive)	105	90.8	0.4% (inactive)	3.11% (inactive)	-6.91% (inactive)	-14% (inactive)	-2.7% (inactive)	104% (inactive)	88.1% (inactive)	0.255% (inactive)	-2.2% (inactive)
COc1ccc(C2CC(=O)C(C=NCCCN3CCOCC3)=C(O)C2)cc1 (stereo not drawn)	84.5	82.5% (inactive)	84.5% (inactive)	102% (inactive)	99.3% (inactive)	12.8% (inactive)	86.5	99.3	-1.15% (inactive)	-1.33% (inactive)	-0.615% (inactive)	1.58% (inactive)	0.71% (inactive)	103% (inactive)	101% (inactive)	2.07% (inactive)	3.01% (inactive)
Cc1nc2ccccc2c2oc(C(=O)N3CCC(N4CCCCC4)CC3)cc12	102	104% (inactive)	102% (inactive)	75.7% (inactive)	87.4% (inactive)	9.3% (inactive)	78.1	87.4	-2.82% (inactive)	0.17% (inactive)	-9.32% (inactive)	-4.43% (inactive)	-4.92% (inactive)	83.9% (inactive)	79.6% (inactive)	0.43% (inactive)	4.3% (inactive)
CCOC(=O)N1CCN(Cc2nc3c(c(=O)n(C)c(=O)n3C)n2Cc2ccc(F)cc2)CC1	86.5	101% (inactive)	86.5% (inactive)	92.9% (inactive)	72.6% (inactive)	-0.205% (inactive)	72.8	72.6	-4.27% (inactive)	3.67% (inactive)	-5.48% (inactive)	5.73% (inactive)	-3.14% (inactive)	93.3% (inactive)	81.7% (inactive)	0.44% (inactive)	0.36% (inactive)
